The values that follow come from the supplement of paper PMC9588786.

Structures are written as SMILES. ± gives the standard deviation of the averaged measurements.
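Further: viability read as CCK-8 absorbance at 450 nm in cells co-exposed to the GPX4 inhibitor RSL3, relative to a 0.01% DMSO vehicle control.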

The test system of this assay is HT-1080. As to the kind of experiment: relative cell viability with RSL3 co-treatment (fraction of control); higher = stronger protection from RSL3-induced ferroptosis (higher viability). The settings on record: 10 µM.
Regarding `C[C@]1(O)C[C@@H](c2nc(-c3ccc4ccc(-c5ccccc5)nc4c3)c3c(N)nccn32)C1` [Linsitinib (OSI-906)], the relative cell viability came out at 0.587 ± 0.029. Consider `C=CC(=O)N1CCC[C@@H](n2nc(-c3ccc(Oc4ccccc4)cc3)c3c(N)ncnc32)C1`, for which the relative cell viability amounted to 0.933 ± 0.11. For `CN(C)Cc1cccc(N=C(c2ccccc2)c2c(O)[nH]c3cc(C(=O)N(C)C)ccc23)c1`, the relative cell viability stood at 0.79 ± 0.044.
